Calls of active or inactive are those of the source.

Experiment [1] relates to Plasmodium falciparum Sir2 (PF13_0152, Sir2A). As to the kind of experiment: Plasmodium falciparum Sir2A binding compounds – biochemical, small-molecule microarray, 635 nm fluorescence, primary screen (AID 1098).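 Note: score merges spot fluorescence intensity with its signal-to-noise ratio.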 Particulars: fluorescence 635 nm, higher = more signal.
Experiment [2] in a line: probe aDKK1 binding to arrayed compounds – biochemical, biotinylated probe, 635/667 nm fluorescence, primary screen (AID 1099).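 Note: score merges 667nm spot fluorescence with signal to noise across triplicate slides.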 Conditions: small-molecule microarray, higher = more signal.
Experiment [3] in a line: probe aCHRDL2 binding to arrayed compounds – biochemical, biotinylated probe, 635/667 nm fluorescence, primary screen (AID 1100). Conditions: small-molecule microarray, higher = more signal.
Experiment [4] can be described thus: change in splice reporter luminescence, either direction, cell-based, HEK293, spliceosome inhibition project, primary screen (AID 1101).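 Note: HEK293 cells carrying a splicing-competent luciferase reporter gene; test concentration not given here.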 Conditions: HEK293 splicing luciferase reporter, 24 h, higher = more signal, called active from +8 up or from −8 down.
The target in experiment [5] is Fibroblast growth factor 10 (Homo sapiens) (UniProt O15520). The experiment in a line: compounds binding fibroblast growth factor 10 – biochemical, small-molecule microarray, 635 nm fluorescence, primary screen (AID 1102). Conditions: FGF10 binding, fluorescence 635 nm, higher = more signal.
Sequence of Fibroblast growth factor 10 (Homo sapiens) (O15520 whole entry, looked up): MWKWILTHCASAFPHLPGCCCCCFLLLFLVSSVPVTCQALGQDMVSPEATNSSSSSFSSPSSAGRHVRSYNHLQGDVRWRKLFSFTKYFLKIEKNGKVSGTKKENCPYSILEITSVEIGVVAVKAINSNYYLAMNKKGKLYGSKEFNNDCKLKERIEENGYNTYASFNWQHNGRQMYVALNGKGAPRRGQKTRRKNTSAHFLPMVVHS
Experiment [6] concerns glycogen synthase kinase-3 (GSK3A per assay name; protocol says GSK3B). The experiment in a line: compounds binding glycogen synthase kinase-3 – biochemical, small-molecule microarray, 635 nm fluorescence, GSK3A, primary screen (AID 1103). Note: the record names both GSK3A and GSK3B. Conditions: fluorescence 635 nm, higher = more signal.
The target of experiment [7] is Epidermal growth factor receptor (Homo sapiens) (UniProt P00533). As to the kind of experiment: compounds binding epidermal growth factor receptor – biochemical, small-molecule microarray, 635 nm fluorescence, primary screen (AID 1104).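 Note: score merges 667 nm emission intensity with spot signal to noise over triplicate slides.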 Conditions: EGFR binding, higher = more signal.
Sequence of Epidermal growth factor receptor (Homo sapiens) (P00533 whole entry, looked up): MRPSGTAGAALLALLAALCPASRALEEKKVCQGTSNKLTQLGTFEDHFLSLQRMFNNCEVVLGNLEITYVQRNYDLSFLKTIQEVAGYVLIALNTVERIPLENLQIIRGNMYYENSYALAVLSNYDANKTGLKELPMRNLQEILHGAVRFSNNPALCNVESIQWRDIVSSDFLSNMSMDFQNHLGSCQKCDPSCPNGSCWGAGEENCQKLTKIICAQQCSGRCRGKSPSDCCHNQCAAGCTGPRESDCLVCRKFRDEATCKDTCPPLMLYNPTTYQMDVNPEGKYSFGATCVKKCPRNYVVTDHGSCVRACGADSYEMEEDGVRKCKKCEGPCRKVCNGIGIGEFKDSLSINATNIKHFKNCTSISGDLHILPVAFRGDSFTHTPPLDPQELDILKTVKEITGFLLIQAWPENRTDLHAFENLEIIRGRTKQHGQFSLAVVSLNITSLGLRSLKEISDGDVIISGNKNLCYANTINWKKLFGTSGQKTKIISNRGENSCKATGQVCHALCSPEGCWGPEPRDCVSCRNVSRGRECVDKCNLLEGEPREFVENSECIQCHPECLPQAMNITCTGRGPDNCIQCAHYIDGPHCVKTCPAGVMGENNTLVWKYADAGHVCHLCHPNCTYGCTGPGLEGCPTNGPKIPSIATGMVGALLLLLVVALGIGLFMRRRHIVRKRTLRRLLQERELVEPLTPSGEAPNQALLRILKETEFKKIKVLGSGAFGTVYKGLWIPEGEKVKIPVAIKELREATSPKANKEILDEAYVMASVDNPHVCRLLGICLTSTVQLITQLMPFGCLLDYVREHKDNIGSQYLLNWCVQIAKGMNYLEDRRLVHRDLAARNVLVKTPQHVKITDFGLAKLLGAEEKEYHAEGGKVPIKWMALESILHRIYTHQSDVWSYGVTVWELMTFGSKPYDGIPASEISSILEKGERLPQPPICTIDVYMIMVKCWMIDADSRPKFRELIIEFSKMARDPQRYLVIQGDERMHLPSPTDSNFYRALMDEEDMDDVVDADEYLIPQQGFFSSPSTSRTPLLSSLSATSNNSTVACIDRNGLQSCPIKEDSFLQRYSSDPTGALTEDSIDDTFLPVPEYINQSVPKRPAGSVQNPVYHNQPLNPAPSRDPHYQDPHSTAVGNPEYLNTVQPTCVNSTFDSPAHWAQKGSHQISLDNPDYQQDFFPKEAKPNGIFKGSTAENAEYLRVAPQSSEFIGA
Experiment [8] concerns the target Follistatin-related protein 3 (Homo sapiens) (UniProt O95633). As to the kind of experiment: compounds binding follistatin-related protein 3 – biochemical, small-molecule microarray, 635 nm fluorescence, primary screen (AID 1105).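 Note: score merges emission near 667 nm and signal to noise per printed spot across three slides.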 Particulars: FSTL3 binding, higher = more signal.
The target in experiment [9] is Dickkopf-related protein 1 (Homo sapiens) (UniProt O94907). As to the kind of experiment: small molecules binding DKK1 protein – biochemical, small-molecule microarray, 635 nm fluorescence scan, primary screen (AID 1106).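 Note: score merges emission near 667 nm with signal to noise over three replicate slides.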 Conditions: higher = more signal.
Sequence of Dickkopf-related protein 1 (Homo sapiens) (O94907 whole entry, looked up): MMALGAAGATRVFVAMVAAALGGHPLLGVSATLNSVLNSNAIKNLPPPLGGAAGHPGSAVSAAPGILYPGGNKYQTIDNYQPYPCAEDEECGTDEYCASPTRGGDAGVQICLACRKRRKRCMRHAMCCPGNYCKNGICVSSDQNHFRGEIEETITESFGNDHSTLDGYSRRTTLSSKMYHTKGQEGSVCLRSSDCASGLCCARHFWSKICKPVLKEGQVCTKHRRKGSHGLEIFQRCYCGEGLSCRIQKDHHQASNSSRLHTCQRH
For experiment [10], the system named is Inhibin beta A chain (activin A). The experiment in a line: small molecules binding activin A – biochemical, small-molecule microarray, 635 nm fluorescence scan, primary screen (AID 1107).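 Note: mouse activin A protein probed at 4.33 µg/mL on printed slides; score merges bound-protein fluorescence near 667 nm with spot signal-to-noise.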 Particulars: INHBA, higher = more signal.
Experiment [11] concerns Human papillomavirus type 1a protein E7 (residues 44-93). The experiment in a line: small molecules binding HPV E7 44-93 – biochemical, small-molecule microarray, residues 44-93, 635 nm fluorescence, primary screen (AID 1108).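 Note: E7 fragment applied at 1 µg/mL in TBST for 1 h at 4 C; score combines spot fluorescence with its signal to noise ratio.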 Conditions: fluorescence 635 nm, higher = more signal.
Experiment [12] can be described thus: hepatitis C replication reporter changes, two-sided – Huh7 cells, luciferase reporter, HCV replication inhibitor project, primary screen (AID 1109).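 Note: huh7 hepatoma cells harbouring a luciferase neomycin HCV replicon reporter; luciferase luminescence as measure of HCV replicon replication; test concentration not given here.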 Particulars: Huh7 HCV replicon luciferase reporter, 48 h; higher = more signal. For orientation: Reporter assays use an easily measured gene product as a stand-in for the process of interest.
Experiment [13] deals with Left-right determination factor 2 (Homo sapiens) (UniProt O00292). As to the kind of experiment: small molecules binding LEFTY2 protein – biochemical, small-molecule microarray, 635 nm fluorescence scan, primary screen (AID 1110). Particulars: higher = more signal.
Sequence of Left-right determination factor 2 (Homo sapiens) (O00292 whole entry, looked up): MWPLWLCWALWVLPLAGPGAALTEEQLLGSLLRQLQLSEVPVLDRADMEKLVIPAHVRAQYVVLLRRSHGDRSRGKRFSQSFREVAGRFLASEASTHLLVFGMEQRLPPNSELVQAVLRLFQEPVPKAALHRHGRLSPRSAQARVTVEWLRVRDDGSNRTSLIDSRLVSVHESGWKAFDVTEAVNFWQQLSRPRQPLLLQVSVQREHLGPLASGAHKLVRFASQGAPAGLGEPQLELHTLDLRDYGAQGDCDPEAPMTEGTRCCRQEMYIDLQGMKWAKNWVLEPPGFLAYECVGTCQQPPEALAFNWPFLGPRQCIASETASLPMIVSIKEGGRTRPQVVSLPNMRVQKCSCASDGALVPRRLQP
Experiment [14] concerns the target Calmodulin-1 (Homo sapiens) (UniProt P0DP23). The experiment in a line: small molecules binding calmodulin-1 with EGTA – biochemical, small-molecule microarray, Cy5-labelled CALM1, profiling panel (AID 1111).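 Note: labelled calmodulin applied in Tris saline Tween buffer holding calcium plus EGTA and DTT.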 Conditions: Cy5-CALM1 binding fluorescence, higher = more signal.
The target is the same in experiment [15]. As to the kind of experiment: small molecules binding Ca-loaded calmodulin-1 – biochemical, small-molecule microarray, Cy5-labelled CALM1, plus calcium, artefact control for SMM control-protein annotation, profiling panel (AID 1112).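 Note: score merges spot fluorescence with signal to noise from triplicate slides.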 Particulars: Cy5-CALM1 binding fluorescence, higher = more signal.
Experiment [16] can be described thus: probe aWnt5a binding to arrayed compounds – biochemical, biotinylated probe, 635/667 nm fluorescence, primary screen (AID 1113).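 Note: score merges 667 nm fluorescence intensity with signal-to-noise per printed feature.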 Particulars: small-molecule microarray, higher = more signal.
The nature of experiment [17]: probe aShh binding to arrayed compounds – biochemical, biotinylated probe, 635/667 nm fluorescence, primary screen (AID 1114).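 Note: probe is biotin-labelled aShh protein from a stem cell growth factor screen; measures binding of labelled protein to compounds printed on the slide; score merges feature fluorescence at 667 nm with signal-to-noise.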 Conditions: small-molecule microarray, higher = more signal.
Experiment [18] in a line: probe aNog binding to arrayed compounds – biochemical, biotinylated probe, 635/667 nm fluorescence, primary screen (AID 1115).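 Note: probe is biotinylated aNog protein used at 0.15 µg/mL for 1 h at 4 C; z-score combines 667 nm fluorescence of each spot with its signal to noise.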 Particulars: small-molecule microarray, higher = more signal.
The target in experiment [19] is Torsin-1A-interacting protein 1 (Homo sapiens) (UniProt Q5JTV8). The experiment in a line: compound microarray binding of lysate hLAP1 – cell lysate, small-molecule microarray, COS7 lysate, 635/667 nm fluorescence, primary screen (AID 1116). Conditions: 635 nm fluorescence, higher = more signal.
Sequence of Torsin-1A-interacting protein 1 (Homo sapiens) (Q5JTV8 whole entry, looked up): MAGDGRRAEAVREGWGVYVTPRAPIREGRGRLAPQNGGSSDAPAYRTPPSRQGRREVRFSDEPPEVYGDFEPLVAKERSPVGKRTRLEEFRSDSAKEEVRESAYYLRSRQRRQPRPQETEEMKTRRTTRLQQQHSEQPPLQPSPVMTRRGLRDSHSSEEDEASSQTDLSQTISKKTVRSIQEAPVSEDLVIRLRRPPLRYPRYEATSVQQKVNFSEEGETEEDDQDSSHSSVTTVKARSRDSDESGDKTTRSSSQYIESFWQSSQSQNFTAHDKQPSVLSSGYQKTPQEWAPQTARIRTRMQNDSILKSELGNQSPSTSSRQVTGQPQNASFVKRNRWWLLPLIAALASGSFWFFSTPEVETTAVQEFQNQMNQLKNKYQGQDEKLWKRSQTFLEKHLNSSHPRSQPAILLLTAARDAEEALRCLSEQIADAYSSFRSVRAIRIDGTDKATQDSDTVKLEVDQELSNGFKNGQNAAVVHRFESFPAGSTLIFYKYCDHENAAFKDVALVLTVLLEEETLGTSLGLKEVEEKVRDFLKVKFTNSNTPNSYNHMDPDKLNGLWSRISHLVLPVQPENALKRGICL
In experiment [20] the target is Alpha-bungarotoxin (Bungarus multicinctus) (UniProt P60615). The experiment in a line: compounds binding labelled alpha-BTX control protein – biochemical, small-molecule microarray, Alexa647 label, 635/667 nm fluorescence, artefact control for SMM control protein annotation, profiling panel (AID 1117). Particulars: alpha-BTX-A647 binding fluorescence, higher = more signal.
Sequence of Alpha-bungarotoxin (Bungarus multicinctus) (P60615 whole entry, looked up): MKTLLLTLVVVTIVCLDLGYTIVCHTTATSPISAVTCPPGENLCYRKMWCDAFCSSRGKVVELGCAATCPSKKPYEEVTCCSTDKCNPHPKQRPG

Sequence of Follistatin-related protein 3 (Homo sapiens) (O95633 whole entry, looked up): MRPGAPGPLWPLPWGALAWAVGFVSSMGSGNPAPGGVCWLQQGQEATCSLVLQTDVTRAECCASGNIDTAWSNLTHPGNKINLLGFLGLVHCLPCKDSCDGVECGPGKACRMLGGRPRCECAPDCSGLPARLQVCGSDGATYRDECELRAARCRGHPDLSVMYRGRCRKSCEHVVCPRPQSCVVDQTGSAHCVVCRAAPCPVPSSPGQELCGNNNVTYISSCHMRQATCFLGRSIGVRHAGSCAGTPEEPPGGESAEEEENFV

In the case of `Cc1cccc([C@H]2C[C@H]3C(I)=C[C@@H]2C(=O)[C@]32CO2)c1`, the composite z-score is -0.636 in experiment [1]; -0.251 in [2]; 0.154 in experiment [3]; 0.575 in experiment [5]; -0.499 in [6]; -0.0512 in [7]. Moreover, the composite z-score in experiment [8] is 0.445; in [9], 0.125; in experiment [10], 1.03; in experiment [11], -0.998; in [13], 0.0047; in experiment [14], -0.542. Moreover, the composite z-score was -0.271 in [15]; -0.141 in [16]; -0.345 in experiment [17]; -0.0381 in experiment [18]; -0.0258 in [19]; 0.132 in experiment [20]. The z-score was -1.48 (inactive) in experiment [4] and -1.94 in [12].
With `Cc1c(NC(=O)/C(C#N)=C/c2ccccc2Cl)c(=O)n(-c2ccccc2)n1C`, the composite z-score in [1] was 0.633; in experiment [2], -0.258; in [3], -0.0592; in experiment [5] it was 0.185; in experiment [6] it was -0.046; in experiment [7] it was 0.139. Besides, the composite z-score in experiment [8] was 0.361; in [9], 0.491; in [10], 0.395; in [11] it was -0.11; in experiment [13], 0.453; in [14], 1.01. The composite z-score in [15] was -0.154; in [16], -0.0377; in [17] it was -0.588; in experiment [18], -0.226; in [19], 0.858; in experiment [20] it was 0.42. The figures for the z-score in experiment [4] and in experiment [12] were -0.378 (inactive) and 0.614, respectively.
As for `COc1ccc([Si](C)(C)[C@@H]2[C@@H](CCn3cc([C@H](O)c4ccccc4)nn3)O[C@]3(C(=O)N(c4ccccc4)c4ccccc43)[C@H]2C)cc1`, the composite z-score in [1] was 0.548; in experiment [2] it was -0.016; in [3], -0.142; in [5], 0.23; in experiment [6], -0.15; in experiment [7], -0.302. Also, the composite z-score in experiment [8] was 0.115; in experiment [9], 0.181; in experiment [10], 0.372; in experiment [11], -0.0404; in experiment [13], -0.184; in experiment [14], 0.052. Moreover, the composite z-score in [15] was -0.336; in experiment [16], -0.096; in experiment [17], 0.413; in experiment [18], 0.383; in [19], 0.0664; in [20] it was 0.351. The z-score in [4] was -1.18 (inactive); in experiment [12], -3.76.
Take `C=CCNC(=O)[C@H]1[C@@H]2C(=O)O[C@@H](c3ccccc3)[C@@H](c3ccccc3)N2[C@@H](c2ccc(O)cc2)[C@]12C(=O)N(C(=O)OCCOC)c1ccc(C#CCC(C(=O)OC)C(=O)OC)cc12`: the composite z-score in experiment [1] amounted to 1.37; in experiment [2] it was 0.119; in [3] it was 0.236; in experiment [5], 1.1; in [6], 1.19; in experiment [7], 0.564. Further, the composite z-score was found to be 0.914 in experiment [8]; 0.641 in experiment [9]; 0.23 in [10]; 1.07 in [11]; 0.798 in [13]; 1.5 in experiment [14]. In addition, the composite z-score in experiment [15] was 0.475; in experiment [16], -0.147; in [17], -0.154; in experiment [18] it was 0.0213; in [19] it was 1.48; in experiment [20] it was 0.201. Besides, the z-score is 0.173 (inactive) in experiment [4] and -1.53 in experiment [12].
Take `O=C1[C@@]23C=C(Br)[C@H](C[C@@H]2COC3)[C@@]12CO2`: the composite z-score in experiment [1] is 0.35; in experiment [2], -0.419; in experiment [3], -0.555; in experiment [5], 0.266; in experiment [6] it was 0.638; in experiment [7], 0.566. Further, the composite z-score in [8] was 0.514; in [9], 0.449; in experiment [10], 0.262; in experiment [11], 0.368; in experiment [13], 0.531; in [14], -0.293. Besides, the composite z-score in experiment [15] was -0.87; in experiment [16], -0.102; in experiment [17], -0.0396; in experiment [18], -0.172; in experiment [19], 0.245; in experiment [20], 0.53. Also, the z-score was 0.536 (inactive) in [4] and -2.52 in experiment [12].
As to `COCCOC(=O)N1C(=O)[C@@]2(c3cc(C#CCC(C(=O)OC)C(=O)OC)ccc31)[C@H](C(=O)NC[C@H](O)c1ccccc1)[C@H]1C(=O)O[C@H](c3ccccc3)[C@H](c3ccccc3)N1[C@@H]2c1ccc(O)cc1`, the composite z-score is 1.17 in experiment [1]; -0.0319 in experiment [2]; 0.521 in experiment [3]; 0.923 in [5]; 1.22 in [6]; -0.239 in [7]. In addition, the composite z-score was 0.186 in experiment [8]; -0.224 in experiment [9]; -0.29 in experiment [10]; 1.37 in [11]; 0.102 in [13]; 1.65 in experiment [14]. Further, the composite z-score was 0.247 in experiment [15]; -0.0194 in [16]; -0.0146 in [17]; -0.038 in experiment [18]; 1.37 in experiment [19]; 0.195 in experiment [20]. The figures for the z-score in experiment [4] and in experiment [12] were 0.556 (inactive) and -0.545, respectively.
